Most compounds without a hit are left out; they make up all but 2.2% or so of the library.
PvdQ inh: P. aeruginosa PvdQ acylase inhibition. 0.063% of 340,000 active. purified PvdQ acylase, fluorescence plate reader. inhibition, % at 10 µM; in the data active = inhibition above about 30%, passing the limit was not always enough; inconclusive = no clear call, values can overlap the other calls;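 also: 0% = vehicle neutral wells and 100% = reference inhibitor wells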
PHOSPHO1 block: blocks human PHOSPHO1 phosphatase activity. Q8TCT1. recombinant PHOSPHO1, absorbance phosphatase assay. inhibition, % at 13.3 µM. 1.1% of 290,000 active; in the data active = inhibition above about 60%
JMJD2C inh: blocks human GASC-1 demethylase activity | Q9H3R0 | GST-JMJD2C(1-420) H3K9me3 demethylation, DELFIA europium | inhibition, % at 2.35 µM | 0.069% of 330,000 active;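 active = more than half of a compound's replicate wells show inhibition beyond 50%, single wells judged on their own value; inconclusive = some, but no more than half, of replicates pass 50% inhibition; inactive = no replicate passes 50% inhibition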;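 also: signal counts dimethyl H3K9 product captured on neutravidin plate; 0% = median of DMSO wells and 100% = 0.3 times that DMSO median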
HDAC3 inh: blocks human histone deacetylase 3; inhibition, % at 8.3 µM; recombinant HDAC3, fluorogenic peptide/trypsin coupled, fluorescence; O15379; 0.15% of 320,000 active; in the data active = inhibition above about 26%, passing the limit was not always enough; inconclusive = no clear call, values can overlap the other calls
Target sequence (O15379 whole entry, looked up): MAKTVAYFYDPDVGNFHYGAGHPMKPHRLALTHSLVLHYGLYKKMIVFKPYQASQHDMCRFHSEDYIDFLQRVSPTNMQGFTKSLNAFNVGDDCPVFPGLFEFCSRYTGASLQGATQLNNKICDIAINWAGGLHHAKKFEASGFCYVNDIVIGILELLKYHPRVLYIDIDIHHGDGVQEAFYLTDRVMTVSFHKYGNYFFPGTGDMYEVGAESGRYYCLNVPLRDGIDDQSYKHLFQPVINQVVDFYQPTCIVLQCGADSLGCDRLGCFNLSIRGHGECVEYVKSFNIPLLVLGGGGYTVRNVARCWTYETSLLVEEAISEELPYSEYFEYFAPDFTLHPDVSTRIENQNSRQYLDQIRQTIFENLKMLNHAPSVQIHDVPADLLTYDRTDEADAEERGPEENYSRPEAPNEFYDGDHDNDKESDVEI
p-CIP stab down: compounds decreasing mouse p/CIP protein stability; F442A p/CIP-EGFP cells, EGFP fluorescence, 16 h; decrease of EGFP signal, % at 10 µM; 0.01% of 290,000 active;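 active = EGFP signal decrease of at least 30% at 10 µM or well 3 SD below plate mean, unless failing retest; inactive = the rest, including hits failing retest or dose response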
Mot1-301 SUMO: blocks SUMOylation pathway, rescuing yeast Mot1-301 growth; S. cerevisiae Mot1-301 growth rescue, ATP luminescence, 38.5C; percent above DMSO median, 100 means doubled; growth rescue, % at 18.8 µM; 1% of 320,000 active;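 active = every valid replicate shows activation above 250% relative to neutral control wells; inactive = the rest, any valid replicate at or below 250%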;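 also: OY570 slx delta 5 strain wells were the positive control but not used for scaling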
The depositor's hits bear a star.

Results for Cc1ccc(S(=O)(=O)N(Cc2cc3cc4c(cc3[nH]c2=O)OCCO4)CC2CCCO2)cc1 (centres undefined) ?
PvdQ inh: -6; PHOSPHO1 block: 4; JMJD2C inh: inactive; HDAC3 inh: -3; p-CIP stab down: -6; Mot1-301 SUMO: 332*

How did O=C(CSc1nnc(-c2ccccc2)n1Cc1ccco1)Nc1ccc2c(c1)OCCO2 do in these assays?
PvdQ inh: 3; PHOSPHO1 block: 53; JMJD2C inh: 13; HDAC3 inh: 2; p-CIP stab down: 3; Mot1-301 SUMO: -2

What do the screens show for `Cc1ccc(C(C(=O)NC(C)(C)C)N(Cc2ccc3c(c2)OCO3)C(=O)c2ccc(CN3CCOCC3)o2)o1` (centres undefined)?
PvdQ inh: -7; PHOSPHO1 block: -9; JMJD2C inh: -14; HDAC3 inh: 1; p-CIP stab down: -9; Mot1-301 SUMO: -14

Results for COc1ccc2cc(C(=O)C3CCCN(Cc4cnc(N5CCOCC5)s4)C3)ccc2c1 (centres undefined) ?
PvdQ inh: -5; PHOSPHO1 block: 60*; JMJD2C inh: -1; HDAC3 inh: 2; p-CIP stab down: -16; Mot1-301 SUMO: -2

What do the screens show for `C#CCn1c(=NC(=O)c2cccs2)sc2cccc(OC)c21`?
PvdQ inh: -3; PHOSPHO1 block: -11; JMJD2C inh: 6; HDAC3 inh: 10; p-CIP stab down: -4; Mot1-301 SUMO: -9

How did COCCCn1c(-c2ccc(Cl)cc2)n[nH]c1=S do in these assays?
PvdQ inh: 16; PHOSPHO1 block: 98*; JMJD2C inh: -1; HDAC3 inh: 5; p-CIP stab down: -6; Mot1-301 SUMO: -6

What do the screens show for `Cc1cc(C(=O)CSc2nc3ccc(Cl)cc3[nH]2)c(C)n1CC1CCCO1` (centres undefined)?
PvdQ inh: -7; PHOSPHO1 block: 100*; JMJD2C inh: 3; HDAC3 inh: 3; p-CIP stab down: -11; Mot1-301 SUMO: 7

How did O=C(O/N=C(/c1ccccc1)c1ccncc1)c1ccc(F)cc1 do in these assays?
PvdQ inh: -11; PHOSPHO1 block: -5; JMJD2C inh: 6; HDAC3 inh: 31*; p-CIP stab down: 7; Mot1-301 SUMO: 272

What do the screens show for `COc1cccc(-c2c(NC(=O)c3ccco3)oc3ccccc3c2=O)c1`?
PvdQ inh: -1; PHOSPHO1 block: 8; JMJD2C inh: -6; HDAC3 inh: -5; p-CIP stab down: -10; Mot1-301 SUMO: 519*

How did Oc1ccc(C[C@@H]2CNCCN2CCc2cc(C(F)(F)F)cc(C(F)(F)F)c2)cc1 do in these assays?
PvdQ inh: 5; JMJD2C inh: -5; HDAC3 inh: 5; Mot1-301 SUMO: 11

Results for Cc1ccc(CNC(=O)CN(CCc2ccccc2)S(C)(=O)=O)cc1 ?
PvdQ inh: -17; PHOSPHO1 block: -25; JMJD2C inh: 0; HDAC3 inh: -4; p-CIP stab down: 2; Mot1-301 SUMO: 14

How did O=C(Nc1ccc(-c2cn3ccsc3n2)cc1)C1CC1 do in these assays?
PvdQ inh: -14; PHOSPHO1 block: 88*; JMJD2C inh: 14; HDAC3 inh: 4; p-CIP stab down: 14

Results for COC(=O)CSc1nc(C)c(C)c(C)c1C(N)=O ?
PvdQ inh: -13; PHOSPHO1 block: 62*; JMJD2C inh: 21; HDAC3 inh: 3; p-CIP stab down: 4; Mot1-301 SUMO: 6

What do the screens show for `CCn1ncc([N+](=O)[O-])c1C(=O)N1CCc2ccccc2C1`?
PvdQ inh: -10; PHOSPHO1 block: 49; JMJD2C inh: -3; HDAC3 inh: -1; p-CIP stab down: 3; Mot1-301 SUMO: -5

What do the screens show for `CCC(C(=O)NCCC(C)C)n1ccc2cc(S(=O)(=O)N3CCCCC3)ccc21` (centres undefined)?
PvdQ inh: -5; PHOSPHO1 block: 63*; JMJD2C inh: 14; HDAC3 inh: 8; p-CIP stab down: -16; Mot1-301 SUMO: -10

Results for Cc1ccc(Oc2ccc(C=O)cn2)cc1 ?
PvdQ inh: -11; PHOSPHO1 block: 28; JMJD2C inh: -8; HDAC3 inh: -2; p-CIP stab down: 6; Mot1-301 SUMO: 2

What do the screens show for `COC(=O)c1[nH]c2ccc(C)cc2c1NC(=O)CN1CCN(Cc2ccccc2)CC1`?
PvdQ inh: -2; PHOSPHO1 block: 85*; JMJD2C inh: -18; HDAC3 inh: -6; p-CIP stab down: -10; Mot1-301 SUMO: -18

What do the screens show for `CCOc1ccc(/C=N/Nc2nc(C)cs2)c(O)c1`?
PvdQ inh: 0; PHOSPHO1 block: 14; JMJD2C inh: 8; HDAC3 inh: 7; p-CIP stab down: 6; Mot1-301 SUMO: -17

Results for O=C(O)c1cccc(-c2ccc(/C=N/Nc3ccc([N+](=O)[O-])cc3)o2)c1 ?
PvdQ inh: 5; PHOSPHO1 block: 13; JMJD2C inh: 0; HDAC3 inh: 1; p-CIP stab down: -39; Mot1-301 SUMO: 311*

How did N=c1c[n+](-c2ccc(Cl)cc2)[n-]o1 do in these assays?
PvdQ inh: 16; PHOSPHO1 block: 93*; JMJD2C inh: 10; HDAC3 inh: -6; p-CIP stab down: 16; Mot1-301 SUMO: -2

How did Cc1ccccc1NC(=O)Cc1nnc(N)s1 do in these assays?
PvdQ inh: -8; PHOSPHO1 block: -15; JMJD2C inh: 5; HDAC3 inh: 1; p-CIP stab down: -13; Mot1-301 SUMO: 11

What do the screens show for `CCOC(=O)c1c(NC(=O)CC)sc(C(=O)NC2CCCC2)c1C`?
PvdQ inh: -4; PHOSPHO1 block: 11; JMJD2C inh: -3; HDAC3 inh: -1; p-CIP stab down: 4; Mot1-301 SUMO: -27

How did CN1CCN(C(=O)CCN2C(=O)/C(=C\c3ccccc3F)SC2=S)CC1 do in these assays?
PvdQ inh: -15; PHOSPHO1 block: 48; JMJD2C inh: -4; HDAC3 inh: -2; p-CIP stab down: -6; Mot1-301 SUMO: -5

Results for N#Cc1c(NC(=O)C2CC(Cl)=CCC2C(=O)O)sc2c1CCCC2 (centres undefined) ?
PvdQ inh: -4; PHOSPHO1 block: 10; JMJD2C inh: 5; HDAC3 inh: -2; p-CIP stab down: -2; Mot1-301 SUMO: 8

How did COc1nc(NCCc2ccc(OC)c(OC)c2)nc(Nc2ccccc2)n1 do in these assays?
PvdQ inh: 14; PHOSPHO1 block: 62*; JMJD2C inh: -2; HDAC3 inh: 0; p-CIP stab down: -4; Mot1-301 SUMO: 2

How did Cc1ccccc1-n1nc(-c2cccnc2)cc1C(=O)NN do in these assays?
PvdQ inh: -4; PHOSPHO1 block: 27; JMJD2C inh: 1; p-CIP stab down: 2; Mot1-301 SUMO: 4

What do the screens show for `O=C(COc1ccccc1Cc1ccccc1)NCCCN1CCOCC1`?
PvdQ inh: -10; PHOSPHO1 block: 48; JMJD2C inh: -10; HDAC3 inh: 6; p-CIP stab down: -5; Mot1-301 SUMO: 45

How did COc1ccc(OCC(=O)Nc2ccc3c(c2)nc(CCN2CCN(C)CC2)n3C)cc1 do in these assays?
PvdQ inh: -10; PHOSPHO1 block: 70*; HDAC3 inh: -2; p-CIP stab down: 3; Mot1-301 SUMO: -5

What do the screens show for `CCOC(=O)C1(CCOc2ccccc2)CCN(Cc2ccc(OC)cc2)CC1`?
PvdQ inh: -11; JMJD2C inh: -3; HDAC3 inh: 4; Mot1-301 SUMO: 12

Results for Cn1c(=O)c2ncn(CC(=O)NC3CCCCCC3)c2n(C)c1=O ?
PvdQ inh: -4; PHOSPHO1 block: 84*; JMJD2C inh: -17; HDAC3 inh: 8; p-CIP stab down: 2; Mot1-301 SUMO: -14
